# The panel holds about 79,000 compounds, 15% with a hit somewhere; the sample as a whole holds those more often. Unmarked numbers belong to inactive results. Activity calls are given as the source filed them. No stated cut-off is given here; in the data, active means growth inhibition above about 70%; inactive means the rest.
# Legend:
# [1] = NCI Yeast Anticancer Drug Screen. Data for the rad50 strain (AID 155);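 further: 0% = growth of vehicle-only cultures of the same strain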; settings: S. cerevisiae rad50 strain growth inhibition, stronger effect = higher value
# How it was run: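 Relative growth inhibition (compound vs vehicle) was measured in yeast with a defined repair-gene alteration.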
# [2] = NCI Yeast Anticancer Drug Screen. Data for the mec2-1 strain (AID 157); settings: S. cerevisiae mec2-1 strain, stronger effect = higher value
# How it was run: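 Compounds were applied to mec2-1 yeast cells. Their growth was then compared with that of vehicle-treated cultures to give growth inhibition.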
# [3] = NCI Yeast Anticancer Drug Screen. Data for the sgs1 mgt1 strain (AID 161);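 further: 0% = growth of cultures given vehicle only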; settings: S. cerevisiae sgs1 mgt1 strain, stronger effect = higher value
# How it was run: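 Growth of a repair-deficient yeast mutant was monitored after compound treatment and expressed as inhibition relative to vehicle-treated cultures.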
# [4] = NCI Yeast Anticancer Drug Screen. Data for the cln2 rad14 strain (AID 165);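 further: 0% = growth equal to vehicle treated cultures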; settings: S. cerevisiae cln2 rad14 strain, stronger effect = higher value
# How it was run: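 Strain: cln2 rad14 yeast, altered in cell cycle control and DNA damage repair. Read-out: growth inhibition vs vehicle.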
# [5] = NCI Yeast Anticancer Drug Screen. Data for the bub3 strain (AID 167); settings: S. cerevisiae bub3 mutant strain, stronger effect = higher value
# How it was run: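 Screening used yeast with an engineered genetic alteration affecting cell cycle control. Compound-exposed cultures were compared with vehicle cultures, and reduced growth was taken as inhibition.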
# [6] = NCI Yeast Anticancer Drug Screen. Data for the mlh1 rad18 strain (AID 175); settings: S. cerevisiae mlh1 rad18 strain growth inhibition, stronger effect = higher value
# How it was run: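 A repair-deficient yeast strain is exposed to test compound, and growth is scored relative to vehicle-treated controls.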
# [7] = at 5.0 µM (retest, dose inferred, filed as 0.5)
# [8] = at 50.0 µM (retest, dose inferred, filed as 5.0)
compound,measurement,setting,value
CCC(=O)CC(=O)CCC(=O)Nc1ccc(Cl)cc1C,growth inhibition,[1]; at 50.0 µM unless noted,-72.2%
same,growth inhibition,[2]; at 50.0 µM unless noted,-15.4%
same,growth inhibition,[3]; at 50.0 µM unless noted,-11.6%
same,growth inhibition,[4]; at 50.0 µM unless noted,-55.2%
same,growth inhibition,[5]; at 50.0 µM unless noted,-12.4%
CC(C)C(C)(C)c1ccc(O)cc1,growth inhibition,[1]; [7],-34%
same,growth inhibition,[1]; [8],70% (active)
same,growth inhibition,[2]; [7],-2%
same,growth inhibition,[2]; [8],68%
same,growth inhibition,[3]; [7],3%
same,growth inhibition,[3]; [8],75% (active)
same,growth inhibition,[4]; [7],2%
same,growth inhibition,[4]; [8],26%
same,growth inhibition,[5]; [7],2%
same,growth inhibition,[5]; [8],61%
same,growth inhibition,[6]; [7],2%
same,growth inhibition,[6]; [8],74% (active)
O=[N+]([O-])c1cc(F)ccc1S(=O)(=O)c1ccccc1,growth inhibition,[1]; at 50.0 µM unless noted,31.6%
same,growth inhibition,[2]; at 50.0 µM unless noted,-40.5%
same,growth inhibition,[3]; at 50.0 µM unless noted,7.8%
same,growth inhibition,[4]; at 50.0 µM unless noted,1.85%
same,growth inhibition,[5]; at 50.0 µM unless noted,-23.2%
Cc1cccc(OC(=O)NC2CCCCC2)c1,growth inhibition,[1]; at 50.0 µM unless noted,3.5%
same,growth inhibition,[2]; at 50.0 µM unless noted,-4.25%
same,growth inhibition,[3]; at 50.0 µM unless noted,-13.2%
same,growth inhibition,[4]; at 50.0 µM unless noted,-72.3%
same,growth inhibition,[5]; at 50.0 µM unless noted,6.5%
C/C(CC(C)C(=O)O)=N/NC(N)=O (stereo unspecified),growth inhibition,[1]; [7],0%
same,growth inhibition,[1]; [8],34%
same,growth inhibition,[2]; [7],-8%
same,growth inhibition,[2]; [8],5%
same,growth inhibition,[3]; [7],0%
same,growth inhibition,[3]; [8],40%
same,growth inhibition,[4]; [7],-6%
same,growth inhibition,[4]; [8],-2%
same,growth inhibition,[5]; [7],-1%
same,growth inhibition,[5]; [8],20%
same,growth inhibition,[6]; [7],-31%
same,growth inhibition,[6]; [8],43%
CCN(CC)CCN(CC)C(=S)Nc1ccccc1,growth inhibition,[1]; at 50.0 µM unless noted,1.75%
same,growth inhibition,[2]; at 50.0 µM unless noted,21.2%
same,growth inhibition,[3]; at 50.0 µM unless noted,23.2%
same,growth inhibition,[4]; at 50.0 µM unless noted,-4.65%
same,growth inhibition,[5]; at 50.0 µM unless noted,2%
CC(C)CC(C(=O)NC1CCCCC1)N1C(=O)c2ccccc2C1=O (stereo unspecified),growth inhibition,[1]; at 50.0 µM unless noted,-17.1%
same,growth inhibition,[2]; at 50.0 µM unless noted,1.9%
same,growth inhibition,[3]; at 50.0 µM unless noted,-4.3%
same,growth inhibition,[4]; at 50.0 µM unless noted,-8.2%
same,growth inhibition,[5]; at 50.0 µM unless noted,-4.4%
CCN(CC(COc1ccc2c(c1)[n+]([O-])nc(N)[n+]2[O-])OC(C)=O)C(C)=O (stereo unspecified),growth inhibition,[1]; at 50.0 µM unless noted,42.9%
same,growth inhibition,[2]; at 50.0 µM unless noted,38.3%
same,growth inhibition,[3]; at 50.0 µM unless noted,41.5%
same,growth inhibition,[4]; at 50.0 µM unless noted,40.1%
same,growth inhibition,[5]; at 50.0 µM unless noted,25.4%
CC(=O)O[C@H]1C(=O)[C@@]2(C)C(C(OC(=O)c3ccccc3)[C@]3(O)CC(OC(=O)[C@H](OC(=O)CCC(=O)O)C(NC(=O)c4ccccc4)c4ccccc4)C(C)=C1C3(C)C)C1(OC(C)=O)COC1C[C@@H]2OC(=O)CCC(=O)O (stereo partly specified),growth inhibition,[1]; at 50.0 µM unless noted,29.6%
same,growth inhibition,[2]; at 50.0 µM unless noted,-5.45%
same,growth inhibition,[3]; at 50.0 µM unless noted,-25.4%
same,growth inhibition,[4]; at 50.0 µM unless noted,-7.4%
same,growth inhibition,[5]; at 50.0 µM unless noted,-8.05%
CCCCNC(=O)/C(=C\c1ccc(OC)c(OC)c1)NC(=O)c1ccccc1,growth inhibition,[1]; at 50.0 µM unless noted,-63.5%
same,growth inhibition,[2]; at 50.0 µM unless noted,-55.3%
same,growth inhibition,[3]; at 50.0 µM unless noted,-34.4%
same,growth inhibition,[4]; at 50.0 µM unless noted,-1.75%
same,growth inhibition,[5]; at 50.0 µM unless noted,-35%
Oc1cc(Cl)cc2cccnc12,growth inhibition,[1]; at 50.0 µM unless noted,87.8% (active)
same,growth inhibition,[2]; at 50.0 µM unless noted,91.5% (active)
same,growth inhibition,[3]; at 50.0 µM unless noted,88.8% (active)
same,growth inhibition,[4]; at 50.0 µM unless noted,91.6% (active)
same,growth inhibition,[5]; at 50.0 µM unless noted,90% (active)
CC[N+](CC)(CC)Cc1cn(S(=O)(=O)c2ccccc2)c2ccccc12,growth inhibition,[1]; at 50.0 µM unless noted,4.3%
same,growth inhibition,[2]; at 50.0 µM unless noted,-0.7%
same,growth inhibition,[3]; at 50.0 µM unless noted,-0.95%
same,growth inhibition,[4]; at 50.0 µM unless noted,-64.7%
same,growth inhibition,[5]; at 50.0 µM unless noted,-0.7%
same,growth inhibition,[6]; at 50.0 µM unless noted,5.95%
O=C(c1cccs1)N(C(=S)N1CCN(c2ccccc2)CC1)C1CCCCC1,growth inhibition,[1]; at 50.0 µM unless noted,-0.45%
same,growth inhibition,[2]; at 50.0 µM unless noted,-5.9%
same,growth inhibition,[3]; at 50.0 µM unless noted,-8%
same,growth inhibition,[4]; at 50.0 µM unless noted,13.4%
same,growth inhibition,[5]; at 50.0 µM unless noted,-26.8%
C[Si](C)(C)OC1CC(=O)OC1n1cc(F)c(=O)[nH]c1=O (stereo unspecified),growth inhibition,[1]; at 50.0 µM unless noted,56.8%
same,growth inhibition,[2]; at 50.0 µM unless noted,81.6% (active)
same,growth inhibition,[3]; at 50.0 µM unless noted,75.8% (active)
same,growth inhibition,[4]; at 50.0 µM unless noted,-1.15%
same,growth inhibition,[5]; at 50.0 µM unless noted,21.8%
CC(N1CCS(=O)(=O)CC1)P(=O)(O)O (stereo unspecified),growth inhibition,[1]; at 50.0 µM unless noted,0.3%
same,growth inhibition,[2]; at 50.0 µM unless noted,8.3%
same,growth inhibition,[3]; at 50.0 µM unless noted,8.8%
same,growth inhibition,[4]; at 50.0 µM unless noted,-8.5%
same,growth inhibition,[5]; at 50.0 µM unless noted,17.8%
O=Cc1c2cnc(c1O)CSCc1ccc(cc1)CSC2,growth inhibition,[1]; at 50.0 µM unless noted,9.55%
same,growth inhibition,[2]; at 50.0 µM unless noted,8.45%
same,growth inhibition,[3]; at 50.0 µM unless noted,9.35%
same,growth inhibition,[4]; at 50.0 µM unless noted,-11.7%
same,growth inhibition,[5]; at 50.0 µM unless noted,-2.9%
Cc1cn(C2CC3C(COC(c4ccccc4)N3O)O2)c(=O)[nH]c1=O (stereo unspecified),growth inhibition,[1]; at 50.0 µM unless noted,0.1%
same,growth inhibition,[2]; at 50.0 µM unless noted,-8.65%
same,growth inhibition,[3]; at 50.0 µM unless noted,21.2%
same,growth inhibition,[4]; at 50.0 µM unless noted,2.7%
same,growth inhibition,[5]; at 50.0 µM unless noted,-2.95%
same,growth inhibition,[6]; at 50.0 µM unless noted,7.15%
COc1cc(-c2cc(=O)c3c(O)c(OC)c(OC)c(OC)c3o2)cc(OC)c1OC,growth inhibition,[1]; at 50.0 µM unless noted,-9.45%
same,growth inhibition,[2]; at 50.0 µM unless noted,-2.7%
same,growth inhibition,[3]; at 50.0 µM unless noted,-10.8%
same,growth inhibition,[4]; at 50.0 µM unless noted,-10%
same,growth inhibition,[5]; at 50.0 µM unless noted,-20.8%
CCc1nc(Cl)nc(Cl)c1Cl,growth inhibition,[1]; at 50.0 µM unless noted,-9.1%
same,growth inhibition,[2]; at 50.0 µM unless noted,-17.1%
same,growth inhibition,[3]; at 50.0 µM unless noted,-18.2%
same,growth inhibition,[4]; at 50.0 µM unless noted,0.2%
same,growth inhibition,[5]; at 50.0 µM unless noted,-8.5%
COc1ccc(-c2sc(/N=C/c3ccc(N(C)CCC#N)cc3)c(C#N)c2C)cc1OC,growth inhibition,[1]; at 50.0 µM unless noted,4%
same,growth inhibition,[2]; at 50.0 µM unless noted,-1.05%
same,growth inhibition,[3]; at 50.0 µM unless noted,28.1%
same,growth inhibition,[4]; at 50.0 µM unless noted,16.4%
same,growth inhibition,[5]; at 50.0 µM unless noted,18.3%
COC1=C2CC(C)CC(OC)C(O)C(C)/C=C(\C)C(OC(N)=O)C(OC)/C=C\C=C(/C)C(=O)NC(=C(/C=N/N3CCCCC3)C1=O)C2=O (stereo unspecified),growth inhibition,[1]; at 50.0 µM unless noted,17.4%
same,growth inhibition,[2]; at 50.0 µM unless noted,10.3%
same,growth inhibition,[3]; at 50.0 µM unless noted,-13.9%
same,growth inhibition,[4]; at 50.0 µM unless noted,-15.7%
same,growth inhibition,[5]; at 50.0 µM unless noted,-12.8%
CCN(CC)c1ccc2cc(C(=O)NCc3ccccc3)c(=N)oc2c1,growth inhibition,[1]; at 50.0 µM unless noted,9.7%
same,growth inhibition,[2]; at 50.0 µM unless noted,15.8%
same,growth inhibition,[3]; at 50.0 µM unless noted,-15.8%
same,growth inhibition,[4]; at 50.0 µM unless noted,3.45%
same,growth inhibition,[5]; at 50.0 µM unless noted,-38%
C(=N\N(c1ccccc1)c1ccccc1)/C(c1ccccc1)c1ccccc1,growth inhibition,[1]; at 50.0 µM unless noted,2.55%
same,growth inhibition,[2]; at 50.0 µM unless noted,-3.2%
same,growth inhibition,[3]; at 50.0 µM unless noted,1.9%
same,growth inhibition,[4]; at 50.0 µM unless noted,-3.95%
same,growth inhibition,[5]; at 50.0 µM unless noted,2.2%

# Source: PubChem BioAssay (NCI)
